# Experimental data published in PubChem BioAssay (NCI).
# This is part of a sample that, as a whole, favours compounds with a hit. Of some 83,000 tested, about 20% had one in any assay.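 The test compound was applied at a single concentration to cells in 96-well plates for 48 hours, and percent growth was recorded.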 Active and inactive are the calls of the source.
# Tested on: NCI/ADR-RES ovarian
# Test: NCI-60 one-dose screen, 48 h (100 = growth as untreated, 0 = no growth, -100 = all killed)
# Conditions: 10 µM
# Procedure: Growth inhibition of the NCI/ADR-RES human […] tumor cell line is measured as a screen for anti-cancer activity. Cells are grown in 96 well plates and exposed to the test compound for 48 hours. Compounds are tested at a single concentration, which is 10^-5 M for most compounds. The reported endpoint is percent growth (GI% or GIPRCNT), where numbers from 0 - 100% represent growth inhibition, and numbers from -100% - 0 represent cell death. For example, a value of 40 represents 60% growth inhibition. A value of 0 means no net growth occurred over the course of the experiment. A value of -40 indicates 40% of cells at the beginning of the experiment died by the end of the experiment. A value of -100 means all cells are dead at the end of the experiment.
# NCI-60 Human Tumor Cell Lines Screen was performed using the standard one-dose NCI protocol, which is described in more detail at https://dtp.cancer.gov/discovery_development/nci-60/default.htm.
# Compounds with GIPRCNT values below 10 were considered active. Activity score was based on GIPRCNT using the following formula: […]
# Score is 0 for GIPRCNT values of 100 or above, 50 for GIPRCNT values of 0, and 100 for GIPRCNT values of -100.
row,Compound,growth
1,COc1ccc2nc(Cl)c(-c3cc(-c4ccccc4)nc(=O)[nH]3)cc2c1,6.75% (active)
2,Nc1nnc(-c2c[nH]c3ccc(F)cc23)c(-c2c[nH]c3ncccc23)n1,101% (inactive)
3,CC(=O)Nc1ccc(-n2cnc3cc(-c4ccc(NS(C)(=O)=O)cc4)ccc32)cc1,70.5% (inactive)
4,C=C1CCC2C3(C)COC(c4c(F)cccc4F)OC3CCC2(C)C1C/C=C1/C(=O)OCC1O (stereo not given),-15.1% (active)
5,CCCn1c(=O)c2[nH]c(-c3ccc(OCc4nc5ccccc5[nH]4)cc3)nc2n(CCC)c1=O,66.3% (inactive)
6,C=C1CCC2C3(C)COC(c4cccc(F)c4)OC3CCC2(C)C1CC(O)C1=CCOC1=O (stereo not given),4.5% (active)
7,CS(=O)(=O)Nc1ccc(-c2ccc3c(c2)ncn3-c2ccc(NC(=O)Nc3ccc(Br)cc3)cc2)cc1,59.8% (inactive)
8,COc1ccc2[nH]c(=O)c(CSc3ccc(Nc4nccc(-c5ccc(Cl)cc5)n4)cc3)cc2c1,73.7% (inactive)
9,COc1ccc(-c2cc(-c3cc(C(=O)c4ccc(Br)cc4)n4ccc(C)cc34)nc(N)c2C#N)cc1,82.6% (inactive)
10,COc1cccc2nc(Nc3cccc(NC(=O)c4ccc(CN5CCCN(C)CC5)c(C(F)(F)F)c4)c3)ccc12,-77.9% (active)
11,COc1cc(C2CC(c3ccccc3)=Nc3c(N)nc(N)nc3N2)ccc1Oc1nc(Nc2ccc(F)cc2)nc(N(C)C)n1 (stereo not given),36.8% (inactive)
12,CCOC(=O)N/C(=C1/OCCN1C)[P+](c1ccccc1)(c1ccccc1)c1ccccc1,106% (inactive)
13,COC1CC(Cn2cc(COc3ccc4ccc(=O)oc4c3)nn2)C(OCc2ccccc2)C(OCc2ccccc2)C1OCc1ccccc1 (stereo not given),94.3% (inactive)
14,O=C(Nc1ccc(I)cc1)Nc1nc2ccc([N+](=O)[O-])cc2s1,-88.4% (active)
15,O=C(NCCCCC(c1ccc(F)cc1)c1ccc(F)cc1)NCCCc1cccnc1,12.9% (inactive)
16,O=C(Cc1ccc2c(c1)CN(C1CCC(=O)NC1=O)C2=O)NCc1cccc2ccccc12 (stereo not given),-18.5% (active)
17,COC1=C[C@@]23CCC(=O)N2CCc2cc4c(cc2[C@H]3[C@H]1OC(=O)C(C)(C)O)OCO4,97.4% (inactive)
18,[2H]C([2H])([2H])Oc1ccc2ncc(C#Cc3cncc(C(=O)Nc4ccc(CN5CCN(C)CC5)c(C(F)(F)F)c4)c3)n2n1,-68% (active)
19,CC(C)C(=O)Nc1ccc(C(=O)NC(=S)Nc2ccc(C(=O)O)cc2)cc1,104% (inactive)
20,NC1=NC(c2ccccc2Cl)N=C(Nc2nn[nH]n2)N1 (stereo not given),104% (inactive)

row,Compound,growth
1,CC1=N/C(=C\c2ccc(N(C)C)cc2)C(=O)N1CCc1ccc(S(N)(=O)=O)cc1,96.6% (inactive)
2,COc1ccc(N(C)c2cc(C#N)nc3ccccc23)cc1N,-31.7% (active)
3,CCN1CCN(c2ccc(NC(=O)Nc3ccc4c(c3F)CCN4c3ccnc(C(=O)NC)c3)cc2C(F)(F)F)CC1,-67.6% (active)
4,CN1CCN(c2ccc(Nc3nc(NCCCNC(=O)c4ccccc4)c4sccc4n3)cc2)CC1,82.3% (inactive)
5,O=c1cc(-c2ccccc2)oc2cc(OCCCCNCc3ccccc3)cc(O)c12,-68.4% (active)
6,O=c1c2ccccc2nc(COc2ccccc2)n1/N=C/c1ccc(N2CCCC2)cc1,94.3% (inactive)
7,O=c1c2ccccc2nc(COc2ccccc2)n1/N=C/c1ccc(F)cc1,90.8% (inactive)
8,CN1CCN(c2ccc(C(=O)/C=C/c3ccc(C#N)cc3)cc2)CC1,80.8% (inactive)
9,COc1cc(/C=C/C(=O)c2ccc(F)cc2)ccc1Oc1nc(Nc2ccc(F)cc2)nc(N(C)C)n1,50.6% (inactive)
10,Nc1cccnc1/C=N/NC(=S)NCCNC(=O)c1ccc(-n2nc(-c3ccccc3O)nc2-c2ccccc2O)cc1,67.4% (inactive)
11,COc1ccc(/C=C/C(=O)c2ccc(S(=O)(=O)NCCNc3nc(Nc4ccc(F)cc4)nc(N(C)C)n3)cc2)cc1,28.1% (inactive)
12,CCOP(=O)(OCC)O[C@H]1CC[C@]2(C)[C@H]3CC[C@@H]4[C@@H]([C@](C)(O)CCC=C(C)C)CC[C@@]4(C)[C@]3(C)CC[C@H]2C1(C)C,36% (inactive)
13,O=C1Nc2ccc(Cl)cc2/C1=C/c1cccc(OCc2ccccc2)c1,8.34% (active)
14,Cc1ccc(-c2nc3ccc(C(=O)N=Nc4c(O)[nH]c5ccc(Cl)cc45)cc3[nH]2)cc1,54.1% (inactive)
15,COc1cc2oc(-c3cccc(C(=O)Nc4ccc(Cl)cc4)c3)cc(=O)c2c(OCCNC(=O)CNC(=O)OC(C)(C)C)c1OC,50.6% (inactive)
16,CC(C)(C)Nc1nc2cc(Cl)c(Cl)cc2nc1S(C)(=O)=O,7.99% (active)
17,C/C(=N\NC(N)=S)c1ccc(Nc2nc(SC(C)C)nc(-c3ccccc3)c2C#N)cc1,61.6% (inactive)
18,O=C(NCCCCCCCCCC[P+](c1ccccc1)(c1ccccc1)c1ccccc1)c1ccc(-n2nc(-c3ccccc3O)nc2-c2ccccc2O)cc1,37.4% (inactive)
19,CNC(=O)c1cc(-c2ccc(NC(=O)Nc3ccc(C)cc3)cc2)nc2cccnc12,94.3% (inactive)
20,CC(=O)Nc1nc(-c2ccc(N3CCN(C)CC3)c(NS(=O)(=O)c3ccc(C(F)(F)F)cc3)c2)cs1,-18.2% (active)
